Screening results from PubChem BioAssay.
FBW7 activator – FBW7 E3 ligase activators, primary screen, biochemical, AlphaScreen, human | F-box/WD repeat-containing protein 7 (Homo sapiens), Q969H0 | normalized activity (activation), % at 26.1 µM | actives 0.13% (n = 650,000) | AlphaScreen FBW7–phospho-cyclin E peptide binding, activator screen; in the data active means normalized activity above about 1.9%;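 further: purified mutant Fbw7 with reduced substrate affinity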
GPR151 activ – activators of human GPR151, primary screen, cell-based, PathHunter beta-arrestin, luminescence; PathHunter beta-arrestin GPR151 cells; activation, % at 11.2 µM; AID 1508602, 2020; actives 1% (n = 650,000); G-protein coupled receptor 151 (Homo sapiens), Q8TDV0; in the data active means activation above about 4.9%
Target sequence (Q8TDV0 whole entry, looked up): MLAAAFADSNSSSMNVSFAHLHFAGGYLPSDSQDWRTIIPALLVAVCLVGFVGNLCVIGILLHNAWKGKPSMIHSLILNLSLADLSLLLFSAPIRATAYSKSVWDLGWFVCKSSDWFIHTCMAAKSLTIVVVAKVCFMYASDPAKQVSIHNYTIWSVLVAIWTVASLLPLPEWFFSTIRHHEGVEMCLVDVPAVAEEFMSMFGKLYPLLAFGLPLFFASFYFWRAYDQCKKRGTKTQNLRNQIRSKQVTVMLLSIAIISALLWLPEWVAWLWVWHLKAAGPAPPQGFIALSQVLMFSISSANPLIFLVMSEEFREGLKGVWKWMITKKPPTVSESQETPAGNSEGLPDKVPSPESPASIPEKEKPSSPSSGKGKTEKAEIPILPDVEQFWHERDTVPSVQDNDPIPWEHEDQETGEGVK
MITF primary – MITF inhibitors, primary screen, biochemical, AlphaScreen, human; Microphthalmia-associated transcription factor (Homo sapiens), O75030; AlphaScreen MITF homodimerization, bead proximity signal; inhibition, % at 2.6 µM; actives 0.91% (n = 650,000); AID 1259374, 2018; in the data active means inhibition above about 50%
TEAD-YAP inh – TEAD-YAP interaction inhibition, primary screen, TEAD-YAP interaction inhibitor project, luminescence, HEK-TIYL cells; TEAD-Gal4/YAP UAS-luciferase luminescence; inhibition, % at 9.12 µM; actives 1.4% (n = 640,000); AID 1259422, 2018; in the data active means inhibition above about 32%
MITF inh conf – MITF inhibitors, retest of hits, confirmation, biochemical, AlphaScreen, triplicate; actives 16% (n = 4,700); inhibition, % at 2.6 µM; AlphaScreen MITF homodimerization, biotin/His-MITF beads; shares compounds with MITF primary;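 active means inhibition above a cutoff derived from the DMSO control wells, cut at about 28% in these data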;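 further: inhibitors lower the bead chemiluminescence by keeping MITF from dimerizing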
AlphaScreen DR – AlphaScreen optical interference compounds, dose response, counter-screen, biochemical, HTS. shares compounds with MITF primary. actives 6% (n = 480). AlphaScreen optical interference counterscreen, cell-free. IC50, µM; call rule not given here
AS interf ctr – AlphaScreen optical interference compounds, counter-screen for MITF inhibitor project, biochemical, triplicate. shares compounds with MITF primary. LysRS AlphaScreen counterscreen, signal interference. inhibition, % at 2.6 µM. actives 7.6% (n = 4,700). AID 1259376, 2018;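 active means inhibition above a cutoff derived from the DMSO control wells, cut at about 30% in these data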
Each line names hits and unclear results; the compound was inactive in the other large screens (follow-up assays come after a bar, where shown). Most compounds without a hit are left out; they make up all but 3.4% or so of the library.

O=C(O)CNc1nc2ccccc2s1	none
COc1ccc2c(c1)O/C(=C\c1ccc(OS(C)(=O)=O)c(OC)c1)C2=O	none
COc1ccc(CN2CCCC(N3CCN(c4ccccc4OC)CC3)C2)cc1O (centres undefined)	none
Cn1c(=NC(=O)c2cccs2)sc2cc3c(cc21)OCCO3	none
O=C(COc1cccc(Cl)c1)NNC(=S)NC(=O)c1ccccc1	none
Cc1cc(OCCOCCN2CCNCC2)ccc1Cl	MITF primary 68 | MITF inh conf 74 | AlphaScreen DR inactive | AS interf ctr inactive
N#C/C(=C\c1cc(Br)ccc1OCc1ccc(Cl)cc1Cl)c1nn(CCO)c(N)c1C#N	none
CN(C)CCNC(=O)C12CC3CC(CC(C3)C1)C2	none
COc1cc(CN2CCN(Cc3ccc(F)cc3)CC2)cc2c1OCO2	MITF primary 76 | MITF inh conf inactive | AS interf ctr inactive
CCN1CCN(CC(=O)N/N=C/c2ccc(Cl)c(Cl)c2)CC1	MITF primary 68 | MITF inh conf inactive | AS interf ctr inactive
CN(CCc1ccccn1)Cc1ccncc1	MITF primary 83 | MITF inh conf inactive | AS interf ctr inactive
COc1cc2nc(Nc3ccccn3)nc(Nc3ccccc3)c2cc1OC	none
N#CCCN(CC(=O)c1ccc(Br)cc1)Cc1ccco1	MITF primary 63 | MITF inh conf inactive | AS interf ctr inactive
COc1ccc(-c2cc3nccc(C4CCCNC4)n3n2)cc1OC (centres undefined)	none
Cc1ccccc1CN(C)CCc1ccccn1	none
CCC(C)NCCOCCOc1ccc(C)cc1Cl (centres undefined)	MITF primary 76.5 | MITF inh conf inactive | AS interf ctr inactive
CCN(CC)C(=O)C1CCCN(Cc2ccc(C)o2)C1 (centres undefined)	none
O=C(C1CCCN(Cc2ccc(Cl)cc2)C1)N1CCCCCC1 (centres undefined)	MITF primary 88 | MITF inh conf inactive | AS interf ctr inactive
COc1ccc(CN2CCCC(C(=O)N3CCCC3)C2)c(OC)c1 (centres undefined)	MITF primary 54 | MITF inh conf inactive | AS interf ctr inactive
COc1cc(CNc2ccccc2)cc2c1OCO2	MITF primary 62 | MITF inh conf inactive | AS interf ctr inactive
COc1ccc(/C=C2\N=C(c3ccc4c(c3)OCO4)OC2=O)cc1Cl	MITF primary 69.3 | MITF inh conf 73.5 | AlphaScreen DR inactive | AS interf ctr inactive
C=Cc1ccc(Cn2c(C)c(CNCc3ccccc3OCC)c(C(=O)O)c2C)cc1	none
O=C(NCC1(c2ccccc2)CCCC1)c1ccccc1[N+](=O)[O-]	none
O=C(c1ccc(F)cc1)N1CCN(Cc2ccccc2C(F)(F)F)CC1	MITF primary 64.9 | MITF inh conf inactive | AS interf ctr inactive
CCN1CCN(CCOc2cc(C)ccc2Cl)CC1	MITF primary 71.9 | MITF inh conf inactive | AS interf ctr inactive
COC(=O)c1cccc(NC(=O)CCOc2ccccc2)c1	MITF primary 51 | MITF inh conf inactive | AS interf ctr inactive
Cc1cc(N2C(=O)CSC23C(=O)Nc2ccccc23)ccc1Br (centres undefined)	none
CN1C2CCC1CC(N(CCc1c[nH]c3ccccc13)C(=O)c1cc(Cl)cc(Cl)c1)C2 (centres undefined)	none
Cc1ccc2cc(CN(CCO)C(=O)c3ccc(Cl)cc3)c(=O)[nH]c2c1	MITF primary 54 | MITF inh conf inactive | AS interf ctr inactive
O=C(CNCCN1CCCCC1)Nc1ccc(N2CCCCCC2)cc1	MITF primary 91 | MITF inh conf inactive | AS interf ctr 34
COc1ccc(Nc2nc(N3CCN(c4ccccc4OC)CC3)nc3[nH]ncc23)cc1	none
COc1ccc(C2=NS(=O)(=O)N(C)C(C(=O)Nc3ccc(F)cc3F)=C2)cc1OC	none
COc1ccc(CN2CCN(Cc3ccccc3Cl)CC2)c(OC)c1OC	MITF primary 54 | MITF inh conf inactive | AS interf ctr inactive
COc1ccc(NC=C(C#N)C#N)cc1	none
c1ccc(Nc2nc(NC3CC3)c3ncn(C4CCCCC4)c3n2)cc1	MITF primary 88 | MITF inh conf inactive | AS interf ctr inactive
N#Cc1c(-c2cccc([N+](=O)[O-])c2)c(C#N)c(=O)n(N)c1N	none
C=C(C)CN1CCN(c2c(Cl)cccc2NC(=O)c2ccc(Br)o2)CC1	none
Cn1nc(CN)c2ccccc2c1=O	none
COC(=O)Nc1ccc(C)cc1NC(=O)OC	none
Cc1ccc(-c2cc(=O)c3cc(Cl)ccc3o2)cc1	none
COc1cccc(OC)c1OCCN1CCNCC1	none
CCN1CCN(CCOc2ccc3ccccc3c2Br)CC1	MITF primary 60.3 | MITF inh conf inactive | AS interf ctr inactive
COc1ccc(C2Nc3ccccc3NC3=C2C(=O)CC(c2ccccc2)C3)cc1OC (centres undefined)	MITF primary 57.1 | MITF inh conf inactive | AS interf ctr inactive
Cc1nc2nc(SCc3cc(=O)n4cc(Br)ccc4n3)nn2c(C)c1Cc1c(F)cccc1Cl	none
O=C(COC(=O)c1cccc(N2C(=O)c3ccccc3C2=O)c1)c1ccccc1	none
c1ccc(C(NCc2cccnc2)c2ccccc2)cc1	MITF primary 86 | MITF inh conf inactive | AS interf ctr inactive
CCCNc1nc(N2CCc3ccccc3C2)nc2c1ncn2-c1ccsc1	none
COc1ccc(CN2CCN(CC3CC=CCC3)CC2)cc1 (centres undefined)	MITF primary 61 | MITF inh conf inactive | AS interf ctr inactive
CC1CCN(CC(=O)Nc2ccc(C(=O)N3CCCCC3)cc2)CC1	MITF primary 59 | MITF inh conf inactive | AS interf ctr inactive
Cc1nc(S(=O)(=O)c2ccccc2)c(SCc2ccc([N+](=O)[O-])cc2)o1	MITF primary 62 | MITF inh conf inactive | AS interf ctr 33
Cn1c(SCC(=O)Nc2ccc(S(N)(=O)=O)cc2)nnc1-c1ccncc1	none
O=C(NCCCN1CCCC1)c1ccccc1Cl	MITF primary 55.4 | MITF inh conf inactive | AS interf ctr inactive
CC(=O)N1CCN(CC(=O)N2CCc3ccccc3C2)CC1	MITF primary 83 | MITF inh conf inactive | AS interf ctr inactive
COc1cc(/C=N\NC(=O)CN2CCN(C)CC2)cc(OC)c1	MITF primary 55.9 | MITF inh conf inactive | AS interf ctr inactive
Cc1ccc(S(=O)(=O)Nc2ccc(Br)cc2)cc1S(=O)(=O)Nc1ccc(Br)cc1	MITF primary 52.7 | MITF inh conf inactive | AS interf ctr inactive
